The other results are listed elsewhere or left out. The hit rate among all sequences tested is not known here.
B1: VH:VL chains; a variant is named by its letters at X, in order (parent)
chain 1: QVQLVQSGAEVKKPGASVKVSCKASGYTFTDYXMHWVRQAPGQGLEWMGXVNPNXXXTTYNQKFEGRVTMTTDTSTSTAYMELRSLRSDDTAVYYCARXNXLDXWGQGTTVTVSS
chain 2: DIQMTQSPSSLSASVGDRVTITCSVSSSVSSIYLHWYQQKPGKAPKLLIYSTSNLASGVPSRFSGSGSGTDFTLTISSLQPEDFATYYCQVYSGYPLTFGGGTKVEIK

Variants of: B1
Assay: yeast display scFab, FACS + sequencing
Conditions: with MET
Summary of the method: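 Heavy-chain CDR mutant scFab yeast surface library, enriched by two magnetic rounds on HGFR-Fc-coated Protein A beads and then by FACS. Cells were labelled with 1 nM HGFR-Fc in PBSB with 1% milk and anti-Myc for 3 h at room temperature, and the top 50% antigen-positive cells were gated. Round-3 sorted and input populations were deep sequenced in two replicates. Antigen binding call: positive if a sequence occurred in both antigen-positive samples, negative if it occurred only in input.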

Row | Variant | antigen binding call
1 | VAGGDDAV | no binding
2 | FAEGAAGD | no binding
3 | VGGTSSLD | no binding
4 | DKRKGVSD chain 1 S88F | no binding
5 | ATGRADGV | no binding
6 | FRGRGSAD | binds
7 | AAGRSDLV chain 1 R67H | no binding
8 | FAGRSDWV chain 1 R67H | no binding
9 | SRTRDAGD | binds
10 | FRTRDVGF | no binding
11 | FRTRDAGD | binds
12 | SEGGDAGD | no binding
13 | SETTDAGD | no binding
14 | YRTRDSVA | binds
15 | YTTRDDSD | no binding
16 | YRTRDSLD | binds
17 | STEASYLS | no binding
18 | VGRATVGS | no binding
19 | FTRRSSLF chain 1 V111I | no binding
20 | FTTRDDSD | no binding
21 | FRTRDSLD | binds
22 | YRTRDSVD | binds
23 | FRGRDFLD | no binding
24 | FRTRDALD | binds

Row | Variant | antigen binding call
25 | SARKGDVA | no binding
26 | VTGTGDVY | no binding
27 | STGGDDGF | no binding
28 | YAGGDDAV | no binding
29 | DTKAADGV | no binding
30 | YRGKDASD | binds
31 | YRAGAASD | binds
32 | YRAGSASD | binds
33 | DRAGDASD | no binding
34 | YREGDASD | no binding
35 | AARADDAA | no binding
36 | SEARSDAA | no binding
37 | YAGEGFGV | no binding
38 | VKKTGDLY | no binding
39 | VRERGSWD | binds
40 | VTERGSLD | no binding
41 | VRERGASD | binds
42 | VKAGGDVY | no binding
43 | VRERGAWD | binds
44 | VKAGGSLY | binds
45 | VGGTSSSA | no binding
46 | AGGTSYSV | no binding
47 | SARADSGV | no binding
48 | VTGGDYAV | no binding

Row | Variant | antigen binding call
49 | DEGTGAVA | no binding
50 | VRKGGSVY | no binding
51 | VRERGSLY | binds
52 | SEARSSSD | no binding
53 | YRARSSSD | binds
54 | YRARGSWD | binds
55 | YRRGGSWD | binds
56 | YRARSSWD | binds
57 | VAREDDLS | no binding
58 | VEGGGDGA | no binding
59 | ATGRADVY | no binding
60 | VEEASSWA | no binding
61 | SGGGNDLA chain 1 R87K | no binding
62 | YRAGDSWD | binds
63 | YAAGSSWD | no binding
64 | YRRGASWD | binds
65 | YRRGDAWD | binds
66 | YRAGSSWD | binds
67 | DRAGDSWD | no binding
68 | DRAGDSWA | no binding
69 | DETKGDWD | no binding
70 | YRAGGSWF | binds
71 | YRARGAWD | binds
72 | YRRGDSWD | binds

Row | Variant | antigen binding call
73 | YRAKGSWD | binds
74 | YEGAASWF | no binding
75 | VTGTGDWV | no binding
76 | VEEEGSVV | no binding
77 | DAKEGDAV | no binding
78 | DTGGGAWD | no binding
79 | YRRGDSAD | binds
80 | YKARGSWD | binds
81 | FRAGSSWD | binds
82 | FREGASWD | no binding
83 | VEAGSDGV | no binding
84 | VEKEGDGV | no binding
85 | DTTGSASF | no binding
86 | YRKENYGD | no binding
87 | YRAGGVGD | binds
88 | YRAGGYGD | binds
89 | VKGRGSAY | binds
90 | YKGRGSAY | binds
91 | VAGTGDVF | no binding
92 | YRERTAAV | no binding
93 | FRGRGFGV | binds
94 | YRGKSAAV | binds
95 | YRGRTAAV | binds
96 | YRGRSAGV | binds

Row | Variant | antigen binding call
97 | FKGRGFGV | no binding
98 | YTGKSVAV | no binding
99 | DTREGAVV | no binding
100 | VAGGDYLV | no binding
101 | DKGGGDVA | no binding
102 | AGEGNSWA | no binding
103 | VAGTGDGA | no binding
104 | YRGRTAGV | binds
105 | YRGRSFAV | no binding
106 | YRGRSFGV | binds
107 | YRGRGFGV | binds
108 | DRGRDFGV | no binding
109 | YRRRTAAV | binds
110 | VRGRDFGV | no binding
111 | YAGRTAGV | no binding
112 | SEARNDGA | no binding
113 | DAGGDAGD | no binding
114 | VTRGADAA | no binding
115 | AARADDSV | no binding
116 | YRTRGSGY | binds
117 | YRTRGSLY | binds
118 | YATEDDWV | no binding
119 | VETGNAVY | no binding
120 | SEARSDLY | no binding

Row | Variant | antigen binding call
121 | FAEGSYAF | no binding
122 | VGAEDDVA | no binding
123 | SGETGDSV | no binding
124 | FRGRSSAA | binds
125 | FRGRGSAA | binds
126 | VTGRGDVA | no binding
127 | DREEGAGV | no binding
128 | YREGGSGV | binds
129 | DKEGGSGV | no binding
130 | YREGGAGV | binds
131 | VEKEGDWY | no binding
132 | SAREGDLA | no binding
133 | VRAGGSAD | binds
134 | VEEEGSAD | no binding
135 | VAGTGSAD | no binding
136 | VRAKGSAD | binds
137 | VTAGDSAD | no binding
138 | VARETDVA | no binding
139 | VKGRGDAA | no binding
140 | VKGRGSWA | binds
141 | VKTGGSWA | no binding
142 | DEGRGSWA | no binding
143 | VKGRGAWA | binds
144 | VKGRGFAA | no binding

Row | Variant | antigen binding call
145 | VTRGADGV | no binding
146 | VAGGDFGV | no binding
147 | FRGKGSWD | binds
148 | SKKTGSVD | no binding
149 | SAGTGSWD | no binding
150 | FRGKGASD | binds
151 | SKKRGSWD | binds
152 | SKGKGSWD | binds
153 | VEAGDDWV | no binding
154 | SGRGNDGV | no binding
155 | DTGGDDWF | no binding
156 | DAGGGDAV | no binding
157 | FRGTSFGD chain 1 T58I | no binding
158 | FKGKGSWD | binds
159 | FAGTGSWD | no binding
160 | FRGKGAWD | binds
161 | FRGTGFVD | binds
162 | YAGTGFVD | no binding
163 | YKGKGSWD | binds
164 | AAGGNAWS chain 1 G66S | no binding
165 | FRGKGAVD | binds
166 | DGGKGAVD | no binding
167 | YKGGSAAA | binds
168 | FKGGSSAA | no binding

Row | Variant | antigen binding call
169 | DKGEGAAA | no binding
170 | DKGGSDVA | no binding
171 | YKGGSSAA | binds
172 | DKGGSAVV | no binding
173 | YKGRSAAA | binds
174 | DEGGTDVF | no binding
175 | DGGKNDWV | no binding
176 | DAGGASSS | no binding
177 | YTERNFGV | no binding
178 | FRGRDFLF | no binding
179 | FRAGGSLF | binds
180 | FRGADSGF chain 1 R98K | no binding
181 | FRARSSGF | binds
182 | FRGGGSGF | binds
183 | FRGRGSGF | binds
184 | DRAGDSGF | no binding
185 | FTARSAGF | no binding
186 | DGGKNSVD | no binding
187 | VEGGGFSV | no binding
188 | VEAGDDAV | no binding
189 | ATAGSDGV | no binding
190 | DAARGDGA | no binding
191 | VKGRSDVY | no binding
192 | FRGRGSLF | binds

Row | Variant | antigen binding call
193 | FRGRGSVF | binds
194 | FRKRGSVF | binds
195 | FRGRGALF | binds
196 | ARAAGDVF | no binding
197 | YRGGSSGY | binds
198 | YRGAGSGS | binds
199 | YRGAGSGD | binds
200 | YRGAGSGY | binds
201 | AERRDDGA | no binding
202 | VAGGGAGV | no binding
203 | YAGGDDSA | no binding
204 | VTTKSFGV | no binding
205 | YAGAGAVY | no binding
206 | YRGAGAVY | binds
207 | YRGAGAGS | binds
208 | ARGAGYGS | no binding
209 | YRGAGAVS | binds
210 | YRGAGYGS | no binding
211 | YRGAGAWS | binds
